Here are results for one compound from PubChem BioAssay (NCATS).

The nature of test [1]: Cell Viability - LYMP2-006 (AID 978). Note: series mostly up to about 92 µM; % is set by controls: 0 for no effect and ±100 for the full control effect; nearly all actives have a fitted effect of over 60% in size. The procedure, abridged: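 Potency values are Hill-fit AC50s for decreases in intracellular ATP (CellTiter-Glo luminescence). LYMP2-006 lymphoblastoid cells, 2500 per well, were exposed to compound in complete culture medium for 24 hr at 37 C.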
Test [2] is described as follows: Cell Viability - LYMP2-007 (AID 979).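 Note: cells exposed to compound for 24 h before reading; 0% = DMSO only and the negative end = 92 µM tetraoctylammonium bromide; nearly all actives have a fitted effect of over 60% in size.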 The procedure, abridged:
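Measured via luciferase-based ATP quantitation: lymphoblastoid cells, 24 hr compound exposure at 37 C, AC50 from Hill fits.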

A short description of test [3]: Cell Viability - LYMP2-008 (AID 980). Note: % is set by controls: 0 for no effect and ±100 for the full control effect; nearly all actives have a fitted effect of over 60% in size. The essentials:
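Measured: ATP-dependent luminescence, proportional to viable cell number, in human lymphoblastoid cells treated 24 hr with compound in complete culture medium. Values are AC50s from Hill-equation modelling of qHTS titrations.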

Test [4] can be described thus: Cell Viability - LYMP2-010 (AID 981). Note: % is set by controls: 0 for no effect and ±100 for the full control effect; nearly all actives have a fitted effect of over 55% in size. The essentials: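 This 24 hr viability screen uses LYMP2-010 lymphoblastoid cells, quantifies ATP via luciferase luminescence, and derives AC50 from Hill fits of qHTS concentration-response data.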
Test [5] is described as follows: Cell Viability - LYMP2-014 (AID 983).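 Note: series mostly up to about 92 µM; plate controls were DMSO only for no effect and 92 µM tetraoctylammonium bromide for full effect; nearly all actives have a fitted effect of over 50% in size.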 The essentials: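 Quantitative HTS in lymphoblastoid cells: 24 hr compound exposure, then CellTiter-Glo ATP luminescence. Positive control was tetraoctylammonium bromide, 6.4pM to 92 uM.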
The nature of test [6]: Cell Viability - LYMP2-016 (AID 984). Note: % is set by controls: 0 for no effect and ±100 for the full control effect; nearly all actives have a fitted effect of over 55% in size. The essentials: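 Cytotoxicity was scored by luminescent ATP content (CellTiter-Glo) after 24 h compound exposure at 37 C of a human lymphoblastoid line at 2500 cells/well. Concentration-response data were fitted to the Hill equation for AC50.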
Test [7] can be described thus: Cell Viability - LYMP2-018 (AID 985).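 Note: plate controls were DMSO only for no effect and tetraoctylammonium bromide at 92 µM for full effect; nearly all actives have a fitted effect of over 50% in size.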 The procedure, abridged: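 In this qHTS viability assay, cells are treated for 24 hr and cellular ATP is quantified by luciferase-based luminescence, with tetraoctylammonium bromide as positive control.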
Test [8] can be described thus: Cell Viability - LYMP2-020 (AID 986).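 Note: series mostly up to about 92 µM; plate controls were DMSO only for no effect and tetraoctylammonium bromide at 92 µM for full effect; nearly all actives have a fitted effect of over 55% in size.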 The essentials:
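Cells at 2500 per well receive a 24 hr compound exposure at 37 C. Viability is measured as ATP-dependent luciferase luminescence, with AC50 modeled from qHTS concentration-response curves.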

The nature of test [9]: Cell Viability - LYMP2-022 (AID 987).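 Note: 0% = DMSO alone and full effect = tetraoctylammonium bromide at 92 µM; nearly all actives have a fitted effect of over 55% in size.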 The essentials: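 In this qHTS cytotoxicity screen, compound titrations were incubated 24 hr at 37 C with human lymphoblastoid cells in complete medium. Luciferase-based ATP luminescence provided the viability signal.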
The nature of test [10]: Cell Viability - LYMP2-026 (AID 989). Note: % is set by controls: 0 for no effect and ±100 for the full control effect; nearly all actives have a fitted effect of over 50% in size. The essentials: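 Acute toxicity screen in complete culture medium, with 24 hr compound exposure at 37 C. Viability read as cellular ATP via luciferase reaction, with tetraoctylammonium bromide (6.4pM to 92 uM) as positive control.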
Test [11] in a line: Cell Viability - LYMP1-002 - Assay at 40 hr (AID 994).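 Note: 0% = DMSO only and full inhibition = 92 µM tetraoctylammonium bromide; nearly all actives have a fitted effect of over 60% in size.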 The essentials:
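Concentration-dependent ATP loss after 40 hr treatment at 37 C defined toxicity; AC50 values were obtained by fitting the standard Hill equation.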

Test [12] can be described thus: qHTS Assay for Identification of Small Molecule Inducers of Hypoxia Response (AID 2120; active = well fitted curve in the direction sought with a large enough effect in the signal ratio, with a control signal flat, not every such curve was filed as active; the % refers to the signal ratio; note: 0% is about no effect). The essentials:
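HRE-bla ME-180, 2500 cells/well, 0.5% dialyzed FBS medium; cpd titration, 17 h 37 degrees C; CCF4 2.5 h RT; Ex 405, Em 460/530 ratio -> %Activity, AC50.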
For orientation: Quantitative high-throughput screening tests each substance at several concentrations.

For test [13], the target named is Estrogen receptor (Homo sapiens) (UniProt P03372). The test is described as follows: qHTS assay for small molecule antagonists of estrogen receptor alpha signaling (AID 588513; active = well fitted curve in the direction sought with a large enough effect in the signal ratio, with a control signal flat, not every such curve was filed as active; the % refers to the signal ratio; note: % is set by controls: 0 for no effect and ±100 for the full control effect). The procedure, abridged:
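Antagonist mode: inhibition of 0.5 nM 17-beta-estradiol-driven beta-lactamase reporter in HEK 293 ER-alpha-UAS-bla cells, 18 h at 37C, CCF4 readout after 2 h at RT. Normalised to estradiol and DMSO; titration fitted to Hill.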

Test [14] deals with Androgen receptor (Homo sapiens) (UniProt P10275). Kind of test: qHTS assay for small molecule agonists of androgen receptor signaling (AID 588515; active = well fitted curve in the direction sought with a large enough effect in the signal ratio, with a control signal flat; the % refers to the signal ratio; note: % is set by controls: 0 for no effect and ±100 for the full control effect). To be noted: AR-UAS-bla HEK293, beta-lactamase ratio, agonist 16 h; stronger effect = higher value. The procedure, abridged:
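Stimulation of an AR-responsive β-lactamase reporter in GripTite HEK293 cells was measured after 16 h compound exposure at 37 °C, via CCF4 fluorescence after 2 h RT. EC50 from Hill fits, normalized to R1881 at 30 nM.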

Test [15] has the same target. The test is described as follows: qHTS assay for small molecule antagonists of androgen receptor signaling (AID 588516; active = well fitted curve in the direction sought with a large enough effect in the signal ratio, with a control signal flat, not every such curve was filed as active; the % refers to the signal ratio; note: % is set by controls: 0 for no effect and ±100 for the full control effect). The procedure, abridged: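 Antagonist mode: inhibition of R1881-stimulated (10 nM final) bla reporter in GeneBLAzer AR HEK 293 cells, 16 h at 37C, compounds titrated. IC50 and efficacy from Hill-equation fits of 405/460–530 nm FRET ratios.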
Test [16] addresses Bile acid receptor (Homo sapiens) (UniProt Q96RI1). The test is described as follows: qHTS assay for small molecule antagonists of farnesoid X receptor signaling (AID 588526; calls by dose curve; note: % is set by controls: 0 for no effect and ±100 for the full control effect). The procedure, abridged: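 Beta-lactamase reporter antagonist mode: HEK293T FXR-UAS-bla cells, titrated compound, CDCA stimulation, 16 h 37 C, CCF4 dye 2 h RT. Data normalized to CDCA 50 uM and DMSO; Hill-fit IC50.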

In test [17] the target is Glucocorticoid receptor (Homo sapiens) (UniProt P04150). The test is described as follows: qHTS assay for small molecule antagonists of glucocorticoid receptor signaling (AID 588533; active = well fitted inhibition curve with a large enough effect in the signal ratio, with a control signal flat, not every such curve was filed as active; the % refers to the signal ratio). The procedure, abridged: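 Antagonist-mode qHTS: compound titrations added to GRE-bla HeLa cells, then dexamethasone 2 nM final; 18 h, 37 C. CCF4 FRET fluorescence normalized to dexamethasone and DMSO; IC50 from Hill fit.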
Sequence of Glucocorticoid receptor (Homo sapiens) (P04150 whole entry, looked up): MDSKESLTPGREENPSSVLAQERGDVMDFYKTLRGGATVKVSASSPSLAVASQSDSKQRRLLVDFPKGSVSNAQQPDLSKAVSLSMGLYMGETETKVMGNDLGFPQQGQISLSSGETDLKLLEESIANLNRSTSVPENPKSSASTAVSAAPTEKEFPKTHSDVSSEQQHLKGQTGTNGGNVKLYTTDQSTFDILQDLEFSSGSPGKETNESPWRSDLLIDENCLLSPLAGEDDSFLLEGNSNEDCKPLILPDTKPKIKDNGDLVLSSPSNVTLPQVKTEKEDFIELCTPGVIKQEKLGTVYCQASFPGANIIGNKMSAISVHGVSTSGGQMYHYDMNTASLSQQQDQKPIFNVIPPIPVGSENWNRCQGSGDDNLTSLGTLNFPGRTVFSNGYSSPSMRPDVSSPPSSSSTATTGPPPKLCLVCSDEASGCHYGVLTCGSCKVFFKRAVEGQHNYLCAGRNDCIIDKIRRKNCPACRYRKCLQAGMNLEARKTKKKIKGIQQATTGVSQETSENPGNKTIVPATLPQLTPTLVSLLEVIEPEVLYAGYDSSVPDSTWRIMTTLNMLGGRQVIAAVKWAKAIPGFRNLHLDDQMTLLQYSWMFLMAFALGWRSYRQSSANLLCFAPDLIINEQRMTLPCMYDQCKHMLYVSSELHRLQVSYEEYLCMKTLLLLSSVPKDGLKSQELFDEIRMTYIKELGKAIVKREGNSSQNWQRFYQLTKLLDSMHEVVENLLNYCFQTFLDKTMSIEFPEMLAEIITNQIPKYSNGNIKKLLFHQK

Test [18] deals with Peroxisome proliferator-activated receptor gamma (Homo sapiens) (UniProt P37231). The test is described as follows: qHTS assay for small molecule agonists of peroxisome proliferator-activated receptor gamma signaling (AID 588536; active = well fitted curve in the direction sought with a large enough effect in the signal ratio, with a control signal flat, not every such curve was filed as active; the % refers to the signal ratio;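 note: 0% = DMSO basal wells and 100% = rosiglitazone at 2 µM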). The procedure, abridged: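 Compound treatment: 16 h, 37 C, HEK293 GeneBLAzer cells. Detection: CCF4, 2 h RT. Values: Hill-fit EC50, efficacy as % of 2 uM rosiglitazone.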
Sequence of Peroxisome proliferator-activated receptor gamma (Homo sapiens) (P37231 whole entry, looked up): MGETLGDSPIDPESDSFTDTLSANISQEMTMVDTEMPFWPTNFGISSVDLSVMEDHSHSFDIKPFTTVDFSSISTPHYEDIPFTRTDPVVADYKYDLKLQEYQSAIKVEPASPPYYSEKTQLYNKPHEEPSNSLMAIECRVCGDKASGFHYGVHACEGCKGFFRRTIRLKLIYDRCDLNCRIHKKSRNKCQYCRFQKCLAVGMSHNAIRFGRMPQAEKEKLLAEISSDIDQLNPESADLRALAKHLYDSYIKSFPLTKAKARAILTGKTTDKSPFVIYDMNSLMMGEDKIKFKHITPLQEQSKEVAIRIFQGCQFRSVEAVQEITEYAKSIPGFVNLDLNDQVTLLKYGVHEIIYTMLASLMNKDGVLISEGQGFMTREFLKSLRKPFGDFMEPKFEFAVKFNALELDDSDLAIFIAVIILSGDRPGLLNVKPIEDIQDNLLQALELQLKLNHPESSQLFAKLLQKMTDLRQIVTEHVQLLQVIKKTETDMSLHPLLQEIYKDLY

The target in test [19] is Vitamin D3 receptor (Homo sapiens) (UniProt P11473). Kind of test: qHTS assay for small molecule antagonists of vitamin D receptor signaling (AID 588541; calls by dose curve). The essentials:
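Antagonist-mode beta-lactamase reporter assay: HEK293T VDR-UAS-bla cells were exposed to titrated compound alongside 1-alpha,25-dihydroxyvitamin D3 at 3 nM final for 16 h. Values were normalized to the 50 nM agonist control and DMSO basal, with IC50 and efficacy from Hill equation fits.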

For test [20] the target is unchanged. Kind of test: qHTS assay for small molecule agonists of vitamin D receptor signaling (AID 588543; calls by dose curve;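 note: 0% = DMSO basal and 100% = reference agonist control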). The procedure, abridged: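 Agonist-mode beta-lactamase reporter: HEK293T VDR-UAS-bla cells in charcoal-stripped 2% FBS, compound series 16 h 37 C, CCF4 2 h RT. EC50 from Hill fit, scaled against DMSO and 50 nM calcitriol control.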
Test [21] addresses Thyroid hormone receptor beta (Homo sapiens) (UniProt P10828). Kind of test: qHTS assay for small molecule agonists of thyroid hormone receptor beta signaling (AID 588545; calls by dose curve). The procedure, abridged:
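Agonist activity was read as beta-lactamase CCF4 fluorescence (405 ex, 460/530 em), scaled between DMSO (0%) and 10 nM T3 (100%), then Hill-fitted for EC50 and efficacy. HEK 293 TR-UAS-bla cells in 2% charcoal/dextran FBS medium were exposed 18 h at 37 C.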

Test [22] in a line: qHTS assay for small molecule antagonists of retinoid X receptor alpha signaling (AID 588546; active = well fitted inhibition curve with a large enough effect in the signal ratio, with a control signal flat, not every such curve was filed as active; the % refers to the signal ratio). To be noted: HEK293T RXRa-UAS-bla, beta-lactamase ratio, antagonist mode; measured here: W530 green channel, cytotoxicity proxy. The procedure, abridged: (§1)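 Beta-lactamase reporter inhibition, read as CCF4 fluorescence ratio (ex 405, em 460/530 nm) after 2 h at RT. HEK293T UAS-bla cells, 2500/well, were stimulated with 9-cis-RA at 500 or 100 nM final alongside test compound for 18 h at 37 C.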

Test [23] deals with Retinoic acid receptor RXR-alpha (Homo sapiens) (UniProt P19793). The description is as above. To be noted: HEK293T RXRa-UAS-bla, beta-lactamase ratio, antagonist mode. The essentials: as §1
Sequence of Retinoic acid receptor RXR-alpha (Homo sapiens) (P19793 whole entry, looked up): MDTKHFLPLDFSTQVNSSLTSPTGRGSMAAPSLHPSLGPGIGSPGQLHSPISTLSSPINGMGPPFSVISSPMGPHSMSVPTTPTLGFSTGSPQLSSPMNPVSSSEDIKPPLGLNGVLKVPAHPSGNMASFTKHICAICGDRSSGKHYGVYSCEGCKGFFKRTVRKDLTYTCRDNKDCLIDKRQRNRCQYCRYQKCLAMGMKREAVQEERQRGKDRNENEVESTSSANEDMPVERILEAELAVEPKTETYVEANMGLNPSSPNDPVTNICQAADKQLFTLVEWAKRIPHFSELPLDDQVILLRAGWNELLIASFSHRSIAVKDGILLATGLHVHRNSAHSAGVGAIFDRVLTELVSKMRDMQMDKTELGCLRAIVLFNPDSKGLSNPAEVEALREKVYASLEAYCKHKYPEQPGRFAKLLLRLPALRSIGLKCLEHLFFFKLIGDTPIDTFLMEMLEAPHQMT

Records with an inconclusive call do not appear. The source made the active and inactive calls. Unless noted, calls come from the whole dose curve; as a rule, active = well fitted cell-killing curve with a large enough effect; inconclusive = small, poorly fitted or top-dose-only effect; inactive = flat fitted curve, though single readings scatter.

Sequence of Androgen receptor (Homo sapiens) (P10275 whole entry, looked up): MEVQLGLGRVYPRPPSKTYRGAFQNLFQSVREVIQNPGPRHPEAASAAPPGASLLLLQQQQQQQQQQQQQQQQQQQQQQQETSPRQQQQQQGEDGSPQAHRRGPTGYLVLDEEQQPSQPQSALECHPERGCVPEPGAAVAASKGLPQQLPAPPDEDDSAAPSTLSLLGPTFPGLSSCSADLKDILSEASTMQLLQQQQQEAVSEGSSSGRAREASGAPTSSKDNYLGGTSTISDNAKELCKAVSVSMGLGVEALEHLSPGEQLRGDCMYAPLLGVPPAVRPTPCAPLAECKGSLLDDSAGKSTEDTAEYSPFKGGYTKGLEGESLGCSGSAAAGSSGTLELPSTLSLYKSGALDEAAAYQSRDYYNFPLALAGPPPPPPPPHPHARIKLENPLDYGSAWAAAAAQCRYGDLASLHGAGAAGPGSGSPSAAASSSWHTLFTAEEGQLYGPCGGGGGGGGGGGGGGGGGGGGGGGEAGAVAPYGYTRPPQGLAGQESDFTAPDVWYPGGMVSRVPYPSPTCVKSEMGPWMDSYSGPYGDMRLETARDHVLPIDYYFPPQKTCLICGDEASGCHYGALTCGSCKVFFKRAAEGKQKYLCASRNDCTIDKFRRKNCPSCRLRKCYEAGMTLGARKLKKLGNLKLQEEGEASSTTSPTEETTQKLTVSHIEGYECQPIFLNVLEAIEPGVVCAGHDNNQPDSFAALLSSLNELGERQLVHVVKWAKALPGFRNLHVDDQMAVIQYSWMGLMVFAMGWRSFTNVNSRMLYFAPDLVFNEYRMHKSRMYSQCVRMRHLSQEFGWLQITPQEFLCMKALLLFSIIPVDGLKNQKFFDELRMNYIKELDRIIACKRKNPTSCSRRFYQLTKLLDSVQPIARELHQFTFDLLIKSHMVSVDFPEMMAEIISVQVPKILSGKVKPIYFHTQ
Sequence of Vitamin D3 receptor (Homo sapiens) (P11473 whole entry, looked up): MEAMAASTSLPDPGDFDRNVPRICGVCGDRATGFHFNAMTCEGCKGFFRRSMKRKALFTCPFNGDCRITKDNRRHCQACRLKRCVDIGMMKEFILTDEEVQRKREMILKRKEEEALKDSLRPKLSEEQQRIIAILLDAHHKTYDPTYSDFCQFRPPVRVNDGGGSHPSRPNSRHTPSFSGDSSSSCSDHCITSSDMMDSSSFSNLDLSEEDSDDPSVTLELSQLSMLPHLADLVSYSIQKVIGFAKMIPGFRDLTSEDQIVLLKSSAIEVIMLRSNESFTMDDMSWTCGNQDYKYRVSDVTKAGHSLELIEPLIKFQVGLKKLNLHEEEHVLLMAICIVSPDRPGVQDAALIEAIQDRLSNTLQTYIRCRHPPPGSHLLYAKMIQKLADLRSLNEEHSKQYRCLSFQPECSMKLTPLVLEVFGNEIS
Sequence of Thyroid hormone receptor beta (Homo sapiens) (P10828 whole entry, looked up): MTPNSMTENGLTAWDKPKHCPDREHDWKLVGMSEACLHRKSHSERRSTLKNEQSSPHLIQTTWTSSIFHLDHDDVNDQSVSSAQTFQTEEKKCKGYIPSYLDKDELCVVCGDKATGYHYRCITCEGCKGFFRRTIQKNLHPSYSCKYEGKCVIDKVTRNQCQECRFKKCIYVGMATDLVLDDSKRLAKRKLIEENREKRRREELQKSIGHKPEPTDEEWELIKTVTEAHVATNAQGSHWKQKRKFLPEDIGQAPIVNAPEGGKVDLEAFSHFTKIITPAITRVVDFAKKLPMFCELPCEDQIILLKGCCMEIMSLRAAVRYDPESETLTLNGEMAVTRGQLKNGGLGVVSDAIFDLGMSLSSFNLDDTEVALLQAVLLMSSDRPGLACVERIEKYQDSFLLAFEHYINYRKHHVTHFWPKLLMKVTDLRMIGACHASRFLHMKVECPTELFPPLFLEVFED
Sequence of Estrogen receptor (Homo sapiens) (P03372 whole entry, looked up): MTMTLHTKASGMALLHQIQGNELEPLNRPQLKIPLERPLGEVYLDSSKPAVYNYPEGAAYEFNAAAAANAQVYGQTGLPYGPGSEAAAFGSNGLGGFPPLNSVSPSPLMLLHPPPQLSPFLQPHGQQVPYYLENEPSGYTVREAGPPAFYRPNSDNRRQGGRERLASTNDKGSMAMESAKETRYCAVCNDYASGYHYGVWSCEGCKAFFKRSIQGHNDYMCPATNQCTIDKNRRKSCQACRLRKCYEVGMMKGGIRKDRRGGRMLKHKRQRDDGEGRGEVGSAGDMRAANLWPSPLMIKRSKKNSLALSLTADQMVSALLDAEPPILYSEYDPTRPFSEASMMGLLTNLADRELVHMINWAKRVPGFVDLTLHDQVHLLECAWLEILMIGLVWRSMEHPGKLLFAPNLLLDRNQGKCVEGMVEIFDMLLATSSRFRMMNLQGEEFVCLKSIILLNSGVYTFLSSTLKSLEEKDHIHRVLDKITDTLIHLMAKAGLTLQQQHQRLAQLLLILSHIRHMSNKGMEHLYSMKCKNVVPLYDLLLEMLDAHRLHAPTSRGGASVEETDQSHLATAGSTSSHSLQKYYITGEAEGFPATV
Sequence of Bile acid receptor (Homo sapiens) (Q96RI1 whole entry, looked up): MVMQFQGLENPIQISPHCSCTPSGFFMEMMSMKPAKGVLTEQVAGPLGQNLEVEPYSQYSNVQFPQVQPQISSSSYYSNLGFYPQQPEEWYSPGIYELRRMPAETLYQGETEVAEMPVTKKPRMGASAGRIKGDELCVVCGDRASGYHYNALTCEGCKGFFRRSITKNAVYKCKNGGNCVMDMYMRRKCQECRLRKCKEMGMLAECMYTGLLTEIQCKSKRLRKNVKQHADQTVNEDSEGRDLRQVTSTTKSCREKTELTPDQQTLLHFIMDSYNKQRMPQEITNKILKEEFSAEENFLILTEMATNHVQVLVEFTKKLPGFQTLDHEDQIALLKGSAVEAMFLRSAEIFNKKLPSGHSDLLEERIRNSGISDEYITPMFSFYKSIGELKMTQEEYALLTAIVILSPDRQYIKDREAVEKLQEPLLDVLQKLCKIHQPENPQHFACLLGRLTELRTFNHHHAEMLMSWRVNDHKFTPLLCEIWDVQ

With `CC1=C2[C@H](/C=C(\C)C(=O)O)CC[C@@H](C)[C@H]2CC1`, the Potency result in test [1], in test [2], in [3], in test [4], in [5] and in test [6] was “inactive” in each case. Also, the Potency entry in test [7], in [8], in test [9], in test [10], in test [11] and in [13] was “inactive” in each case. In test [17], the Potency result was “inactive”. Moreover, the outcome in test [12], in test [15], in test [16], in [18], in test [19] and in [20] was inactive. Besides, the compound was called inactive in test [21]. For the same compound, the activation in test [14] was -0.457% (inactive). The max response is 26.2% in test [22] and -25.2% (inactive) in test [23].
